The results in this text go back to PubChem BioAssay.

The source made the active and inactive calls.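 The calls were made as follows, unless noted: active = normalized viability below 100% at a tested concentration; inactive = the rest.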

A short description of one assay: blockers of cellular phospholipid synthesis – cell-based, LOPAC library, screen 4, primary screen (AID 1347384; call rule not given here). The following applies: animal cells, phospholipid biosynthesis inhibition screen; at 10 µM.
`N#CCCN`: the result was inactive.

Regarding `C[C@H]1C2Cc3ccc(O)cc3[C@@]1(C)CCN2CC1CC1`, the outcome was inactive.

For `[Cl][Pt].[NH2-].[NH2-].c1ccncc1`, the result was inactive.

The nature of a further assay: MELAS cybrid and Rieske KO viability enhancers – cell-based, MELAS cybrids, Rieske KO mouse fibroblasts, CellTiter-Glo, primary screen (AID 1508586;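 active = mean z-score across replicates of 1.96 or higher in either the MELAS or the Rieske mutant cell line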;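 also: z relative to plate mean and SD of compound and empty wells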). The following applies: MELAS cybrid survival, low glucose, CellTiter-Glo 48 h; stronger effect = higher value.
Take `CCN(CC)C(C)C(=O)c1ccccc1` (centres undefined): the z-score was 0.648 (inactive).

`CC(=O)O[C@H]1C[C@H](O[C@H]2[C@@H](O)C[C@H](O[C@H]3[C@@H](O)C[C@H](O[C@H]4CC[C@@]5(C)[C@H](CC[C@@H]6[C@@H]5C[C@@H](O)[C@]5(C)[C@@H](C7=CC(=O)OC7)CC[C@]65O)C4)O[C@@H]3C)O[C@@H]2C)O[C@H](C)[C@H]1O[C@@H]1O[C@H](CO)[C@@H](O)[C@H](O)[C@H]1O`: the z-score is 2.15 (active).

For the molecule `C=CC[C@]1(O)CC[C@H]2[C@@H]3CCC4=CC(=O)CCC4=C3C=C[C@@]21C`, the z-score was 0.712 (inactive).

As for `C=CCC1(CC(C)C)C(=O)NC(=O)NC1=O`, the z-score was 0.0849 (inactive).

In the case of `CC[C@H](C)[C@H]1O[C@]2(C=C[C@@H]1C)C[C@@H]1C[C@@H](C/C=C(\C)C(O[C@H]3C[C@H](OC)C(O[C@H]4C[C@H](OC)[C@@H](O)[C@H](C)O4)[C@H](C)O3)[C@@H](C)/C=C/C=C3\CO[C@@H]4[C@H](O)C(C)=C[C@@H](C(=O)O1)[C@]34O)O2` (some centres undefined), the z-score is -1.19 (inactive).

With `COCCCOc1ccnc(CS(=O)c2nc3ccccc3[nH]2)c1C` (centres undefined), the z-score is 1.01 (inactive).

Regarding `CN1CCN(C(=O)OC2c3nccnc3C(=O)N2c2ccc(Cl)cn2)CC1` (centres undefined), the z-score is -0.0147 (inactive).

The same assay, now with this note: Rieske KO mouse fibroblast survival, low glucose, CellTiter-Glo 72 h.
On to `CCN(CC)C(C)C(=O)c1ccccc1` (centres undefined), for which the z-score was -0.333.

As for `CC(=O)O[C@H]1C[C@H](O[C@H]2[C@@H](O)C[C@H](O[C@H]3[C@@H](O)C[C@H](O[C@H]4CC[C@@]5(C)[C@H](CC[C@@H]6[C@@H]5C[C@@H](O)[C@]5(C)[C@@H](C7=CC(=O)OC7)CC[C@]65O)C4)O[C@@H]3C)O[C@@H]2C)O[C@H](C)[C@H]1O[C@@H]1O[C@H](CO)[C@@H](O)[C@H](O)[C@H]1O`, the z-score turned out to be 0.322.

In the case of `C=CC[C@]1(O)CC[C@H]2[C@@H]3CCC4=CC(=O)CCC4=C3C=C[C@@]21C`, the z-score is 0.629.

For the molecule `C=CCC1(CC(C)C)C(=O)NC(=O)NC1=O`, the z-score is 0.0147.

`CC[C@H](C)[C@H]1O[C@]2(C=C[C@@H]1C)C[C@@H]1C[C@@H](C/C=C(\C)C(O[C@H]3C[C@H](OC)C(O[C@H]4C[C@H](OC)[C@@H](O)[C@H](C)O4)[C@H](C)O3)[C@@H](C)/C=C/C=C3\CO[C@@H]4[C@H](O)C(C)=C[C@@H](C(=O)O1)[C@]34O)O2` (some centres undefined): the z-score is 1.52.

Consider `COCCCOc1ccnc(CS(=O)c2nc3ccccc3[nH]2)c1C` (centres undefined), for which the z-score stood at 0.105.

As for `CN1CCN(C(=O)OC2c3nccnc3C(=O)N2c2ccc(Cl)cn2)CC1` (centres undefined), the z-score came to 0.36.

A short description of the next assay: drug combination growth inhibition, ovarian cancer – cell-based, oncology-focused library, rucaparib conditional, profiling panel (AID 1508598). The settings on record: patient-derived ovarian cancer cells, CellTiter-Glo viability, 144 h; at 0.000305 µM; OCI-C5x cells; with rucaparib 10 µM; stronger effect = lower value; 100% = cells with rucaparib alone.
As for `CC(C)[C@@]12O[C@@H]1[C@@H]1O[C@]13[C@]1(O[C@@H]1C[C@@H]1C4=C(CC[C@@]13C)C(=O)OC4)[C@@H]2O`, the viability was 33.2% (active).

On to `C/C(=C\c1csc(C)n1)[C@H]1C[C@@H]2O[C@]2(C)CCC[C@H](C)[C@H](O)[C@@H](C)C(=O)C(C)(C)[C@H](O)CC(=O)O1`, for which the viability is 47% (active).

As to `C/C(=C\c1csc(C)n1)[C@H]1C[C@@H]2O[C@@H]2CCC[C@H](C)[C@H](O)[C@@H](C)C(=O)C(C)(C)[C@H](O)CC(=O)O1`, the viability is 72.1% (active).

Staying with this assay, now noted: patient-derived ovarian cancer cells, CellTiter-Glo viability, 144 h; at 0.000305 µM; OCI-C5x cells; without rucaparib; stronger effect = lower value.
With `CC(C)[C@@]12O[C@@H]1[C@@H]1O[C@]13[C@]1(O[C@@H]1C[C@@H]1C4=C(CC[C@@]13C)C(=O)OC4)[C@@H]2O`, the viability is 23.2% (active).

As to `C/C(=C\c1csc(C)n1)[C@H]1C[C@@H]2O[C@]2(C)CCC[C@H](C)[C@H](O)[C@@H](C)C(=O)C(C)(C)[C@H](O)CC(=O)O1`, the viability is 25.7% (active).

Consider `C/C(=C\c1csc(C)n1)[C@H]1C[C@@H]2O[C@@H]2CCC[C@H](C)[C@H](O)[C@@H](C)C(=O)C(C)(C)[C@H](O)CC(=O)O1`, for which the viability was 52.1% (active).

Still in this assay, the particulars now being: patient-derived ovarian cancer cells, CellTiter-Glo viability, 144 h; at 0.000305 µM; OCI-P5x cells; with rucaparib 20 µM; stronger effect = lower value; 100% = cells with rucaparib alone.
As to `CC(C)[C@@]12O[C@@H]1[C@@H]1O[C@]13[C@]1(O[C@@H]1C[C@@H]1C4=C(CC[C@@]13C)C(=O)OC4)[C@@H]2O`, the viability was 11.8% (active).

`C/C(=C\c1csc(C)n1)[C@H]1C[C@@H]2O[C@]2(C)CCC[C@H](C)[C@H](O)[C@@H](C)C(=O)C(C)(C)[C@H](O)CC(=O)O1`: the viability was 57.2% (active).

In the case of `C/C(=C\c1csc(C)n1)[C@H]1C[C@@H]2O[C@@H]2CCC[C@H](C)[C@H](O)[C@@H](C)C(=O)C(C)(C)[C@H](O)CC(=O)O1`, the viability is 73.7% (active).

Staying with this assay, now noted: patient-derived ovarian cancer cells, CellTiter-Glo viability, 144 h; at 0.000305 µM; OCI-P5x cells; without rucaparib; stronger effect = lower value.
For the molecule `CC(C)[C@@]12O[C@@H]1[C@@H]1O[C@]13[C@]1(O[C@@H]1C[C@@H]1C4=C(CC[C@@]13C)C(=O)OC4)[C@@H]2O`, the viability is 6.41% (active).

Consider `C/C(=C\c1csc(C)n1)[C@H]1C[C@@H]2O[C@]2(C)CCC[C@H](C)[C@H](O)[C@@H](C)C(=O)C(C)(C)[C@H](O)CC(=O)O1`, for which the viability is 15.5% (active).

As for `C/C(=C\c1csc(C)n1)[C@H]1C[C@@H]2O[C@@H]2CCC[C@H](C)[C@H](O)[C@@H](C)C(=O)C(C)(C)[C@H](O)CC(=O)O1`, the viability was 30% (active).
